The values that follow come from PubChem BioAssay (NCATS).

Records with an inconclusive call do not appear. Calls of active or inactive are those of the source. Calls follow the shape of the dose curve; as a rule, active = well fitted curve in the direction sought with a large enough effect; inconclusive = small, poorly fitted or top-dose-only effect, or another doubt; inactive = no such curve, though single readings can be large; an effect the other way counts as inactive or inconclusive.

Test [1] is described as follows: Cell Viability - LYMP1-003 - Assay at 24 hr (AID 963). The following applies: LYMP1-003 lymphoblastoid cell viability; series mostly up to 92.2 µM. In short, it runs like this: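 CellTiter-Glo luminescence (intracellular ATP) read after 24 hr, 37 C compound exposure of 2500 LYMP1-003 human lymphoblastoid cells/well in complete medium; qHTS concentration series; AC50 via standard Hill equation.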

Test [2] in a line: Cell Viability - LYMP1-003 - Assay at 40 hr (AID 964). Also: nearly all actives have a fitted effect of over 60% in size. Also: potency is read from the fitted curve at half-maximal effect. The following applies: LYMP1-003 lymphoblastoid viability; series mostly up to 92.2 µM. In short, it runs like this: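 LYMP1-003 lymphoblastoid cells, 2500/well; 5 hr preincubation, 40 hr compound exposure, 37 C; CellTiter-Glo 30 min RT; luminescence; Hill-fit AC50. Positive control tetraoctylammonium bromide.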
Test [3] is described as follows: Cell Viability - LYMP2-003 (AID 965).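 Also: cells exposed to compounds for 24 h before reading; nearly all actives have a fitted effect of over 50% in size.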 Also: potency is read from the fitted curve at half-maximal effect. The following applies: LYMP2-003 lymphoblastoid cell viability; series mostly up to 92.2 µM. The essentials: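 Seed 2500 lymphoblastoid cells/well; incubate 5 hr, 37 C; add compounds; incubate 24 hr, 37 C; add CellTiter-Glo, 30 min RT; read luminescence. AC50 from Hill fit.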
Test [4] in a line: Cell Viability - LYMP2-004 (AID 966). Also: nearly all actives have a fitted effect of over 65% in size. Also: potency is read from the fitted curve at half-maximal effect. The following applies: LYMP2-004 lymphoblastoid cell viability, qHTS; series mostly up to 92.2 µM. The essentials:
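Luminescent ATP read-out (CellTiter-Glo, 30 min RT) after 24 hr compound exposure at 37 C; 2500 lymphoblastoid cells/well, complete medium. Decrease in ATP = cytotoxicity; AC50 from standard Hill model.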
Background: Quantitative high-throughput screening tests each substance at several concentrations.

Test [5] in a line: Cell Viability - LYMP2-005 (AID 967).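 Also: cells exposed to compound for 24 h at 37 °C.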 Also: potency is read from the fitted curve at half-maximal effect. The following applies: LYMP2-005 lymphoblastoid cell viability; series mostly up to 92.2 µM. In short, it runs like this:
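Acute cytotoxicity is scored as a concentration-dependent drop in intracellular ATP in human lymphoblastoid LYMP2-005 cells after 24 h compound treatment. ATP is quantified by luciferase luminescence, and AC50 is derived by Hill-equation modelling.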

Test [6] in a line: Cell Viability - LYMP2-009 (AID 968).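 Also: cells exposed to compound for 24 h at 37 °C; nearly all actives have a fitted effect of over 55% in size.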 Also: potency is read from the fitted curve at half-maximal effect. The following applies: LYMP2-009 lymphoblastoid cell viability; series mostly up to 92.2 µM.
The nature of test [7]: Cell Viability - LYMP2-011 (AID 969).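 Also: cells exposed to compound for 24 hours; nearly all actives have a fitted effect of over 60% in size.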 The following applies: LYMP2-011 lymphoblastoid cells viability; series mostly up to 92.2 µM. The essentials: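 Luminescent ATP read-out (CellTiter-Glo, 30 min RT) after 24 hr compound exposure at 37 C in human lymphoblastoid cells, 2500 cells/well. Decreasing ATP indicates cytotoxicity; AC50 from standard Hill fit.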
The nature of test [8]: Cell Viability - LYMP2-013 (AID 970).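 Also: cells exposed to compound for 24 h at 37 °C; nearly all actives have a fitted effect of over 55% in size.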 The following applies: LYMP2-013 lymphoblastoid cells viability; series mostly up to 92.2 µM. The essentials:
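CellTiter-Glo luminescence (cellular ATP) read after 30 min at RT. Cells: human lymphoblastoid line, 2500/well, 24 hr compound exposure at 37 C. Tetraoctylammonium bromide positive control; AC50 via standard Hill fit of qHTS titrations.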

Test [9] can be described thus: Cell Viability - LYMP2-015 (AID 971). Also: nearly all actives have a fitted effect of over 55% in size. The following applies: LYMP2-015 lymphoblastoid cell viability; series mostly up to 92.2 µM. In short, it runs like this:
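qHTS cytotoxicity: 2500 cells/well, 5 hr 37 C, compound 24 hr 37 C, CellTiter-Glo 30 min RT, luminescence. Loss of ATP = toxicity; AC50 via standard Hill fit.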

Test [10] can be described thus: Cell Viability - LYMP2-017 (AID 972).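 Also: cells exposed to compound for 24 hours at 37 °C; nearly all actives have a fitted effect of over 55% in size.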 The following applies: LYMP2-017 lymphoblastoid cell viability; series mostly up to 92.2 µM. The essentials: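 Luminescent ATP read-out (CellTiter-Glo, 30 min RT) reports viable cell number. Cells: human lymphoblastoid line, 2500 per well, 5 hr preincubation, 24 hr compound exposure at 37 C. AC50 is derived from qHTS concentration-response data using the standard Hill model.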

Regarding `CN=C(NC#N)NCCSCc1nc[nH]c1C`, the compound was classed as inactive in test [1], in test [7], in test [8], in [9] and in test [10]. Further, the Potency entry in test [2], in test [3], in test [4], in [5] and in test [6] was “inactive” throughout.
Turning to `COc1cc(Cc2cnc(N)nc2N)cc(OC)c1OC`, the result in test [1], in test [7], in test [8], in test [9] and in [10] was inactive. The Potency entry in test [2], in test [3], in test [4], in test [5] and in test [6] was “inactive” throughout.
Turning to `COc1ccc(CN(CCN(C)C)c2ccccn2)cc1`, the compound was called inactive in [1], in test [7], in test [8], in [9] and in test [10]. For the same compound, the Potency result in test [2], in test [3], in test [4], in test [5] and in [6] was “inactive” each time.
Regarding `CCCCOCCOCCOCc1cc2c(cc1CCC)OCO2`, the compound was classed as inactive in test [1], in test [7], in test [8], in test [9] and in [10]. Moreover, the Potency entry in [2], in test [3], in [4], in test [5] and in [6] was “inactive” each time.
With `Nc1nc(N)c2nc(-c3ccccc3)c(N)nc2n1`, the Potency entry in [3], in test [4], in test [5] and in test [6] was “inactive” throughout. Moreover, the compound was called inactive in test [7], in test [8] and in test [9].
In the case of `COC(=O)[C@H]1[C@H]2C[C@@H]3c4[nH]c5cc(OC)ccc5c4CCN3C[C@H]2C[C@@H](OC(=O)c2cc(OC)c(OC)c(OC)c2)[C@@H]1OC`, in [2], the Potency was 39.8 µM (active).
Turning to `NC(=O)N1c2ccccc2C=Cc2ccccc21`, the compound was called inactive in test [1], in test [7], in test [8], in test [9] and in test [10]. For the same compound, the Potency entry in [2], in test [3], in test [4], in [5] and in test [6] was “inactive” in each case.
With `Nc1ncn([C@@H]2O[C@H](CO)[C@@H](O)[C@H]2O)c(=O)n1`, the Potency in test [2] is 12.6 µM (active); in test [3], 10 µM (active); in test [4], 12.6 µM (active); in test [5] it was 12.6 µM (active); in test [6] it was 15.8 µM (active).
For the compound `O=c1[nH]c(=O)n([C@H]2C[C@H](O)[C@@H](CO)O2)cc1Br`, the outcome in test [1], in test [7], in test [8], in [9] and in test [10] was inactive. Moreover, the Potency result in test [2], in test [3], in test [4], in test [5] and in test [6] was “inactive” throughout.
Consider `NC(=Nc1ccccc1)Nc1ccccc1`, for which the result in [1], in test [7], in test [8], in test [9] and in [10] was inactive. The Potency result in test [2], in test [3], in test [4], in [5] and in [6] was “inactive” throughout.
Turning to `CCCCNC(=O)NS(=O)(=O)c1ccc(C)cc1`, the outcome in test [1], in test [7], in [8], in test [9] and in test [10] was inactive. Moreover, the Potency entry in test [2], in [3], in test [4], in test [5] and in test [6] was “inactive” each time.
